# Out of some 310,000 compounds screened, about 18,000 (5.8%) were called active. About 22% were inconclusive and are not listed. Only a selection was taken, and actives are over-represented in it overall. A number with no mark means an inactive call. The call rests on the fitted dose curve; in most records, active means well fitted inhibition curve with a large enough effect; inconclusive means small, poorly fitted or top-dose-only effect, or another doubt; inactive means no such curve, though single readings can be large or run the other way.
# Assay: Primary qHTS for delayed death inhibitors of the malarial parasite plastid, 48 hour incubation
# Settings: P. falciparum luciferase growth in erythrocytes; series mostly up to 28.7 µM; activity change, negative = inhibition: at the top concentration
# Procedure, shortened: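 Luciferase-expressing P. falciparum in infected erythrocytes (2% hematocrit, 0.1% parasitemia final) in RPMI 1640/0.5% Albumax were exposed to compound for 48 hours at 37 C, 5% CO2; growth read as luminescence.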
# On the % scale 0 is the no-effect control and ±100 the full control effect; potency means the concentration at half of the fitted maximal effect.
SMILES,"activity change, negative = inhibition [%]",Potency
Cc1ccc(CN2CCN(Cc3cn(C)nc3-c3ccccc3)CC2CCO)o1 (centres undefined),-13.4,–
CCn1nccc1C(=O)Nc1ccc(Cl)c(Cl)c1,28.2,–
COC(=O)c1cc(S(=O)(=O)NCC2CCN(Cc3ccc(Cl)cc3)CC2)cn1C,-25.3,–
COc1cc(F)c(C2=CC(=O)CC(C)(C)C2)cc1F,28.7,–
CCCCN1C(=O)/C(=C2/Sc3ccc(Cl)cc3N2CC)SC1=S,-9.17,–
CC(C)Oc1ccc(S(=O)(=O)N2CCOCC2)cc1NC(=O)C1CSC2(C)CCC(=O)N12 (centres undefined),–,9.28 µM (active)
O=C(NCc1cccnc1)C12CC3CC(CC(C3)C1)C2,-8.11,–
O=C(O)CN1CCN(C(c2ccccc2)c2ccccc2)CC1,-9.74,–
Cc1ccc(Cn2c(C)c3cnn(CC(=O)NCc4ccccn4)c(=O)c3c2C)cc1,17.8,–
CN(c1ccc(O)cc1)c1nc(-c2cccnc2)cs1,2.67,–
COc1ccc(C2Nc3ccccc3C(=O)N2Cc2ccccc2)cc1Cn1nnc2ccccc21 (centres undefined),–,3.7 µM (active)
O=C(N/N=C/c1ccc(O)c2ccccc12)c1cccnc1,-3.94,–
CC(C)(C)n1nnnc1C(c1ccc2ncccc2c1)N1CCSCC1 (centres undefined),–,9.28 µM (active)
CCOC(=O)N1CCN(S(=O)(=O)c2ccc(OC)cc2)CC1,-4.19,–
O=c1c(-c2ccc3c(c2)OCCO3)c(C(F)(F)F)oc2cc(O)cc(O)c12,-13.8,–
O=C(c1ccc(Cl)s1)N(Cc1nnc(-c2ccccc2Cl)o1)C1CC1,7.39,–
CN(Cc1c(F)cccc1Cl)S(=O)(=O)c1cccs1,24.5,–
O=C(CNC(=O)c1cccs1)N/N=C/c1cccc(Br)c1,5.15,–
CN1c2ccc(C=O)c3c(C=O)ccc(c23)N(C)C1(C)C,–,11.7 µM (active)
O=C(Nc1cccc(F)c1)NC1CCCc2ccccc21 (centres undefined),-36.1,–
CC1CCC(NC(=O)CN(C)S(=O)(=O)c2ccc3c(c2)c(=O)n(C)c(=O)n3C)CC1 (centres undefined),-14.7,–
Cc1cc(C)cc(OCC(=O)NCc2cc(C)nc3ccccc23)c1,-3.96,–
Cc1ccc(-n2c(Cc3cccs3)nnc2SCC(=O)OC(C)C)cc1,–,11.7 µM (active)
COCCNC(=S)Nc1cc(S(=O)(=O)N2CCOCC2)ccc1N1CCCCC1,-7.53,–
CCN(CC)c1ccc(C(=O)NNC(=O)CCc2nc3ccccc3c(=O)[nH]2)cc1,0,–

SMILES,"activity change, negative = inhibition [%]",Potency
COc1ccc(N2CCN(C(=O)C3CCN(C(=O)c4ccccc4Cl)CC3)CC2)cc1,1.99,–
O=C(CCCN1C(=O)/C(=C/c2ccco2)SC1=S)Nc1ccccc1,-2.16,–
Clc1ccc(CSc2nnc(/C=C/c3ccccc3)o2)c(Cl)c1,7.49,–
CCN(CC)c1ccc(/C=N/NC(=O)CNC(=O)c2cccnc2)cc1,30.6,–
Cc1cccnc1CCNC(=O)C1CCC(=O)N(Cc2cccc(F)c2)C1 (centres undefined),7.78,–
CCC(C)(C)n1nnnc1C(c1ccc(OC)c(OC)c1)N1CCN(C(=O)c2ccco2)CC1 (centres undefined),-16.9,–
CCOC(=O)N1CCN(CC(=O)c2c(C)[nH]c3ccccc23)CC1,-7.87,–
COc1ccc(C(=O)NC(=S)Nc2ccc(N3CCCC3)cc2)cc1OC,2.93,–
Cc1cc(S(=O)(=O)NCC(C)C)ccc1OCC(=O)NC1CC1,0.0371,–
CC(C)(C)c1ccccc1NC(=O)CN1C(=O)NC2(CCCC2)C1=O,-0.115,–
Cc1cccnc1NC(=O)c1cccc(S(=O)(=O)N2CCN(c3ccc(F)cc3)CC2)c1,-1.14,–
CC(=O)N(Cc1cc(=O)[nH]c2ccccc12)c1ccc(C)cc1C,-19.8,–
CN1CCN(S(=O)(=O)c2ccc(N3CCN(c4ccccc4O)CC3)c([N+](=O)[O-])c2)CC1,–,11.7 µM (active)
Cc1nnc(SCC(=O)NCCOc2ccc(Cl)cc2)n1-c1ccccc1,-17.2,–
O=C(NCCS(=O)(=O)N1CCN(c2ccccc2)CC1)c1ccco1,4.48,–
O=[N+]([O-])c1cc([N+](=O)[O-])c2cccnc2c1O,-13.4,–
Cc1ccc(/C=N/NC(=O)C2=NNC(c3ccccc3)(c3ccccc3)C2)c(O)c1,–,4.15 µM (active)
CCOC(=O)C1(CCOC)CCN(Cc2ccc(C(=O)OC)cc2)CC1,–,10.4 µM (active)
CCC(=O)NC(=S)Nc1ccc(NC(=O)c2ccco2)c(Cl)c1,10.8,–
CCCCC(=O)Nc1ccc(C(=O)Nc2cc(C(F)(F)F)ccc2Cl)cc1,-22.2,–
CCCn1nc(NS(=O)(=O)c2ccc(F)cc2)c2cc3ccccc3nc21,20.1,–
Cc1ccc(C(C(=O)NCC2CCCO2)N(C(=O)c2snc(C(N)=O)c2N)c2ccc(C(C)C)cc2)o1 (centres undefined),–,9.28 µM (active)
COCCOC1CCN(C(=O)c2ccc(OC)c(OC3CCN(C(C)C)CC3)c2)CC1,10.5,–
COc1ccc(C2CC(=O)NC(=O)C2)cc1,6.49,–
C/C(=N\NC(=O)C1(C)CC1(Br)Br)c1ccc(C)cc1C (centres undefined),9.57,–

SMILES,"activity change, negative = inhibition [%]",Potency
Cc1cccc(OCC(=O)NC(=S)Nc2ccccc2N2CCOCC2)c1,6.3,–
COc1ccc(/C=N/Nc2nc(-c3ccc(C)cc3)c(C#N)c(=O)[nH]2)cc1,-6.4,–
CCCCCCCCCCCCN1C(=O)CSC1c1cccnc1 (centres undefined),–,1.85 µM (active)
Cc1noc(C)c1C(=O)NCCc1ccc(S(N)(=O)=O)cc1,-3.59,–
S=C(Nc1ccc(Cl)cc1Cl)N1CCCC1,54.8,–
O=c1c2cc([N+](=O)[O-])ccc2nc2n1CCC2,-0.017,–
Cc1nn2c(c1-c1ccccc1)N=C(c1ccco1)CC2c1ccccc1 (centres undefined),–,14.7 µM (active)
CC(C)Nc1ncnc2c1nnn2Cc1ccccc1,-4.05,–
c1ccc(-c2cn3c(n2)CCc2ccc4cccnc4c2-3)cc1,–,10.4 µM (active)
COc1ccc(CN(C)C(=O)c2cc(-c3ccc(C)cc3C)nc3ccccc23)c(OC)c1OC,–,9.28 µM (active)
CCc1nnc(NS(=O)(=O)c2ccc(N=Cc3c(C)[nH]n(-c4ccc(C)cc4)c3=O)cc2)s1,1.12,–
COc1ccc(C(=O)Nc2ccc(NC(=O)C(C)C)nc2)cc1,7.77,–
CCOC(=O)c1sc2nc(SC)nc(-c3ccccc3)c2c1N,10.1,–
Cc1cc2c(cc1C)[n+](C)cn2CC(O)COCC1CC=CCC1 (centres undefined),–,2.94 µM (active)
NC(=O)CC(NC(=O)Cc1ccc(Br)cc1)c1ccc(NC2CC3CCC2C3)c([N+](=O)[O-])c1 (centres undefined),8.6,–
CC1=C(C(=O)OC(C)(C)C)C(c2ccc(Br)cc2)NC(=O)N1CCCC(=O)O (centres undefined),2.52,–
NC(=O)C1CCN(C(=O)c2cn(-c3ccccc3)nc2-c2cccnc2)CC1,20.7,–
CC1(C)C(C=C(Cl)Cl)C1C(=O)NC(O)C(=O)c1ccccc1 (centres undefined),9.03,–
Cn1nnnc1SCC(=O)N1CCN(Cc2ccccc2)CC1,-3.12,–
COC(=O)c1ccc(Nc2ncnc3sccc23)cc1,19.8,–
COc1ccc(CNC(=O)[C@H](Cc2c[nH]c3ccccc23)NC(C)=O)cc1OC,6,–
Cc1cc(C)nc(NS(=O)(=O)c2ccc(N3C(=O)C4CCCCC4C3=O)cc2)n1 (centres undefined),26.1,–
Nc1c(C(=O)OCC(=O)Nc2ccc(OC(F)F)cc2)[nH]c(=O)[nH]c1=O,19.4,–
CCCn1nc(NC(=O)C(C)C)c2cc3cc(OC)ccc3nc21,–,11.7 µM (active)
C=CCN1C2CCCC1CC(NC(=S)Nc1cccc(OC)c1)C2 (centres undefined),-19.1,–

SMILES,"activity change, negative = inhibition [%]",Potency
CCN(CC(=O)Nc1c(F)cccc1F)C(=O)c1ccc(S(=O)(=O)N2CCCCC2)cc1,-2.96,–
COCCN1C(=O)C(=O)/C(=C(/O)c2ccc(S(=O)(=O)N3CCOCC3)cc2)C1c1ccc(O)c(OC)c1 (centres undefined),29.1,–
CC(C)NC(=S)NN=C1CCCCCCCCCCC1,–,11.7 µM (active)
COCCNC(=O)CN(Cc1ccco1)C(=O)CCC(=O)Nc1nccs1,3.14,–
COc1ccc(C)cc1NC(=S)N1CCOCC1,0.499,–
CC(CC(=O)N1CCN(c2ccccc2)CC1)c1ccccc1 (centres undefined),-0.834,–
O=C(NCCCn1ccnc1)c1ccccc1F,10.2,–
CC(C)c1ccc(/C=C/C(=O)NCCCN2CCOCC2)cc1,5.73,–
O=C(Nc1ccccc1)c1ccco1,60.9,–
Cc1cccc(-c2nc(CS(=O)CC(=O)NC(C)CCc3ccccc3)c(C)o2)c1 (centres undefined),21.3,–
COc1ccc(-n2c(SCC(=O)OC(C)C)nnc2-c2ccccn2)cc1,1.41,–
Cc1onc(-c2c(F)cccc2Cl)c1C(=O)N(C)CC(=O)Nc1cccc(F)c1,-9.49,–
Cn1c2cc(B(O)O)sc2c2cnn(Cc3ccccc3F)c(=O)c21,–,10.4 µM (active)
Cc1ccc(-c2csc(NC(=O)C3=COCCO3)n2)cc1C,–,10.4 µM (active)
COc1cccc(OC)c1C(=O)NC(=S)Nc1ccc(N2CCOCC2)c(Cl)c1,–,14.7 µM (active)
COc1ccccc1CCCNC(=O)C1CCC(=O)N(CCN2CCOCC2)C1 (centres undefined),5.42,–
Cc1ccsc1C(=O)N[C@@H](C)c1nnc2ccccn12,-4.35,–
C[n+]1ccc(C(=O)NCc2ccccc2)cc1,18.5,–
COc1ccc(C(C)NC(=O)C2CCCC2)cc1 (centres undefined),3.5,–
COc1ccc(C2Nc3ccccc3C(=O)N2c2ccc(F)cc2)cc1Cn1nnc2ccccc21 (centres undefined),–,6.57 µM (active)
CCc1ccc(C(=O)COC(=O)c2ccco2)cc1,16,–
N#C/C(=C\c1ccc(-c2cccc([N+](=O)[O-])c2)o1)C(=O)NCCN1CCOCC1,–,10.4 µM (active)
COc1ccccc1CNC(=O)C1CCN(S(C)(=O)=O)CC1,8.41,–
Cc1ccc(-c2cc(C(F)(F)F)n3ncc(C(=O)N4CCCCC4c4cccnc4)c3n2)cc1 (centres undefined),–,1.65 µM (active)

# — PubChem BioAssay AID504832 (National Center for Advancing Translational Sciences (NCATS), 2011)
